# Measured values: PubChem BioAssay AID1159580 (chemical genetic matrix, 2015)
# Values joined by “and” are separate entries in the source; they are usually repeats but may differ in a detail not shown here. Identical values can stand only once. Among all 5,500 compounds or so, about 2,000 (36%) were called active. Roughly 18% stayed inconclusive and do not appear here. The list shows a part of the results. A number with no mark means an inactive call. Rule as the data show it: active = normalized growth mostly below about 0.91 (no sharp cut-off); inconclusive = no clear call, values can overlap the other calls; inactive = mostly above about 0.92.
# Experiment: chemical genetic growth profiling, strain panel (AID 1159580);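 also: tested at 20 µM; growth read once vehicle control cultures reached saturation at 30 °C; 1 = growth at the plate median or of vehicle wells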
# Details: S. cerevisiae deletion strains, growth OD
smiles,measurement,setting,value
NC(N)=N/N=C/c1c(Cl)cccc1Cl,normalized growth,"locus YAL021C, strain ccr4, stronger effect = lower value",0.887 (active)
same,normalized growth,"locus YAL026C, strain drs2, stronger effect = lower value",0.976
same,normalized growth,"locus YAL030W, strain snc1, stronger effect = lower value",0.981
same,normalized growth,"locus YBL061C, strain skt5, stronger effect = lower value",0.986
same,normalized growth,"locus YBR009C, strain hhf1, stronger effect = lower value",0.941
same,normalized growth,"locus YBR021W, strain FUR4, stronger effect = lower value",1.01
same,normalized growth,"locus YBR023C, strain chs3, stronger effect = lower value",0.968
same,normalized growth,"locus YBR171W, strain sec66, stronger effect = lower value",0.982
same,normalized growth,"locus YBR229C, strain ROT2, stronger effect = lower value",1.02
same,normalized growth,"locus YBR231C, strain swc5, stronger effect = lower value",0.984
same,normalized growth,"locus YBR279W, strain paf1, stronger effect = lower value",0.975
same,normalized growth,"locus YCL011C, strain gbp2, stronger effect = lower value",0.963
same,normalized growth,"locus YCL016C, strain dcc1, stronger effect = lower value",0.954
same,normalized growth,"locus YCL029C, strain bik1, stronger effect = lower value",1.01
same,normalized growth,"locus YCL069W, strain vba3, stronger effect = lower value",0.973
same,normalized growth,"locus YCR088W, strain abp1, stronger effect = lower value",0.973
same,normalized growth,"locus YDL005C, strain med2, stronger effect = lower value",0.972
same,normalized growth,"locus YDL035C, strain GPR1, stronger effect = lower value",1.02
same,normalized growth,"locus YDL040C, strain nat1, stronger effect = lower value",0.982
same,normalized growth,"locus YDL074C, strain BRE1, stronger effect = lower value",1.02
same,normalized growth,"locus YDL101C, strain DUN1, stronger effect = lower value",1.01
same,normalized growth,"locus YDL134C, strain PPH21, stronger effect = lower value",1.02
same,normalized growth,"locus YDL185W, strain tfp1, stronger effect = lower value",1.02
same,normalized growth,"locus YDL192W, strain arf1, stronger effect = lower value",1.03
same,normalized growth,"locus YDR001C, strain nth1, stronger effect = lower value",0.972
same,normalized growth,"locus YDR069C, strain doa4, stronger effect = lower value",0.968
same,normalized growth,"locus YDR101C, strain arx1, stronger effect = lower value",1.01
same,normalized growth,"locus YDR137W, strain rgp1, stronger effect = lower value",0.922
same,normalized growth,"locus YDR159W, strain sac3, stronger effect = lower value",0.919
same,normalized growth,"locus YDR162C, strain NBP2, stronger effect = lower value",1.02
same,normalized growth,"locus YDR195W, strain ref2",0.97
same,normalized growth,"locus YDR297W, strain sur2, stronger effect = lower value",0.978
same,normalized growth,"locus YDR318W, strain mcm21, stronger effect = lower value",1.01
same,normalized growth,"locus YDR334W, strain swr1, stronger effect = lower value",0.977
same,normalized growth,"locus YDR335W, strain msn5, stronger effect = lower value",0.976
same,normalized growth,"locus YDR388W, stronger effect = lower value",1.01
same,normalized growth,"locus YDR392W, strain spt3, stronger effect = lower value",0.916
same,normalized growth,"locus YDR502C, strain sam2, stronger effect = lower value",1.03
same,normalized growth,"locus YEL003W, strain gim4, stronger effect = lower value",0.963
same,normalized growth,"locus YEL037C, strain rad23, stronger effect = lower value",0.984
same,normalized growth,"locus YEL061C, strain CIN8 (second series), stronger effect = lower value",0.972
same,normalized growth,"locus YEL061C, strain CIN8, stronger effect = lower value",1.01
same,normalized growth,"locus YER015W, strain faa2, stronger effect = lower value",0.992
same,normalized growth,"locus YER016W, strain bim1, stronger effect = lower value",0.938
same,normalized growth,"locus YER110C, stronger effect = lower value",1.02
same,normalized growth,"locus YER111C, strain swi4, stronger effect = lower value",0.963
same,normalized growth,"locus YER155C, strain BEM2 (second series), stronger effect = lower value",0.989
same,normalized growth,"locus YER155C, strain BEM2, stronger effect = lower value",1
same,normalized growth,"locus YER167W, strain BCK2, stronger effect = lower value",1
same,normalized growth,"locus YFR010W, strain ubp6, stronger effect = lower value",0.988
same,normalized growth,"locus YGL078C, strain dbp3, stronger effect = lower value",1.03
same,normalized growth,"locus YGL086W, strain mad1, stronger effect = lower value",1.01
same,normalized growth,"locus YGL167C, strain pmr1, stronger effect = lower value",0.981
same,normalized growth,"locus YGL173C, strain kem1, stronger effect = lower value",0.977
same,normalized growth,"locus YGL227W, strain vid30, stronger effect = lower value",0.964
same,normalized growth,"locus YGL240W, strain doc1, stronger effect = lower value",0.986
same,normalized growth,"locus YGL248W, strain PDE1, stronger effect = lower value",1.01
same,normalized growth,"locus YGL253W, strain hxk2, stronger effect = lower value",0.96
same,normalized growth,"locus YGR135W, strain pre9, stronger effect = lower value",1.03
same,normalized growth,"locus YGR252W, strain gcn5, stronger effect = lower value",1.03
same,normalized growth,"locus YHR013C, strain ard1, stronger effect = lower value",0.889
same,normalized growth,"locus YHR027C, strain rpn1, stronger effect = lower value",0.967
same,normalized growth,"locus YHR030C, strain SLT2, stronger effect = lower value",1 and 0.981
same,normalized growth,"locus YHR079C, strain IRE1 (second series), stronger effect = lower value",1
same,normalized growth,"locus YHR079C, strain IRE1, stronger effect = lower value",0.987
same,normalized growth,"locus YHR094C, strain hxt1, stronger effect = lower value",1.01
same,normalized growth,"locus YHR129C, strain ARP1, stronger effect = lower value",1.01
same,normalized growth,"locus YHR142W, strain chs7, stronger effect = lower value",0.978
same,normalized growth,"locus YHR200W, strain rpn10, stronger effect = lower value",1.03
same,normalized growth,"locus YIL066C, strain RNR3, stronger effect = lower value",1.02
same,normalized growth,"locus YIL073C, strain SPO22, stronger effect = lower value",1.04
same,normalized growth,"locus YIL125W, strain kgd1, stronger effect = lower value",1.01
same,normalized growth,"locus YIR030C, strain dcg1, stronger effect = lower value",1.01
same,normalized growth,"locus YJL092W, strain hpr5, stronger effect = lower value",0.978
same,normalized growth,"locus YJL095W, strain BCK1 (second series), stronger effect = lower value",0.982
same,normalized growth,"locus YJL095W, strain BCK1, stronger effect = lower value",1 and 0.981
same,normalized growth,"locus YJL115W, strain asf1, stronger effect = lower value",0.964
same,normalized growth,"locus YJL129C, strain trk1, stronger effect = lower value",1.03
same,normalized growth,"locus YJL134W, strain LCB3, stronger effect = lower value",1
same,normalized growth,"locus YJL154C, strain vps35, stronger effect = lower value",0.969
same,normalized growth,"locus YJL164C, strain tpk1, stronger effect = lower value",0.931
same,normalized growth,"locus YJL166W, strain qcr8, stronger effect = lower value",0.996
same,normalized growth,"locus YJL168C, strain set2, stronger effect = lower value",1.01
same,normalized growth,"locus YJL187C, strain SWE1 (second series), stronger effect = lower value",1.02
same,normalized growth,"locus YJR043C, strain POL32, stronger effect = lower value",1.02
same,normalized growth,"locus YJR066W, strain TOR1, stronger effect = lower value",0.936
same,normalized growth,"locus YJR075W, strain HOC1, stronger effect = lower value",1.01
same,normalized growth,"locus YKL009W, strain mrt4, stronger effect = lower value",1.01
same,normalized growth,"locus YKL068W, stronger effect = lower value",1.01
same,normalized growth,"locus YKL085W, strain MDH1 (second series), stronger effect = lower value",1
same,normalized growth,"locus YKL085W, strain MDH1, stronger effect = lower value",1
same,normalized growth,"locus YKL160W, strain elf1, stronger effect = lower value",0.983
same,normalized growth,"locus YKL190W, strain CNB1, stronger effect = lower value",1.01
same,normalized growth,"locus YKR001C, strain vps1, stronger effect = lower value",1.05
same,normalized growth,"locus YKR026C, strain gcn3, stronger effect = lower value",0.991
same,normalized growth,"locus YKR091W, strain srl3, stronger effect = lower value",0.979
same,normalized growth,"locus YLL001W, strain dnm1, stronger effect = lower value",1.01
same,normalized growth,"locus YLL026W, stronger effect = lower value",0.977
same,normalized growth,"locus YLL041C, strain sdh2, stronger effect = lower value",0.981
same,normalized growth,"locus YLR027C, strain aat2, stronger effect = lower value",0.977
same,normalized growth,"locus YLR039C, strain RIC1, stronger effect = lower value",0.965
same,normalized growth,"locus YLR058C, strain SHM2, stronger effect = lower value",1.02
same,normalized growth,"locus YLR102C, strain apc9, stronger effect = lower value",1.01
same,normalized growth,"locus YLR113W, strain HOG1, stronger effect = lower value",1
same,normalized growth,"locus YLR221C, strain rsa3, stronger effect = lower value",0.968
same,normalized growth,"locus YLR258W, strain gsy2, stronger effect = lower value",0.973
same,normalized growth,"locus YLR262C, strain YPT6 (second series), stronger effect = lower value",0.978
same,normalized growth,"locus YLR262C, strain YPT6, stronger effect = lower value",1.02
same,normalized growth,"locus YLR268W, strain sec22, stronger effect = lower value",1
same,normalized growth,"locus YLR320W, strain mms22, stronger effect = lower value",0.949
same,normalized growth,"locus YLR330W, strain CHS5, stronger effect = lower value",1.01
same,normalized growth,"locus YLR342W, strain FKS1 (second series), stronger effect = lower value",1.02
same,normalized growth,"locus YLR342W, strain FKS1, stronger effect = lower value",0.977
same,normalized growth,"locus YLR357W, strain rsc2, stronger effect = lower value",0.972
same,normalized growth,"locus YLR370C, strain arc18, stronger effect = lower value",0.974
same,normalized growth,"locus YLR371W, strain rom2, stronger effect = lower value",1.02
same,normalized growth,"locus YLR384C, strain iki3, stronger effect = lower value",0.99
same,normalized growth,"locus YLR418C, strain cdc73, stronger effect = lower value",1.02
same,normalized growth,"locus YML016C, strain PPZ1, stronger effect = lower value",1.01
same,normalized growth,"locus YML032C, strain rad52, stronger effect = lower value",1.02
same,normalized growth,"locus YML120C, strain ndi1, stronger effect = lower value",0.977
same,normalized growth,"locus YML124C, strain tub3, stronger effect = lower value",1.01
same,normalized growth,"locus YMR058W, strain fet3, stronger effect = lower value",0.971
same,normalized growth,"locus YMR078C, strain ctf18, stronger effect = lower value",1.02
same,normalized growth,"locus YMR125W, strain sto1, stronger effect = lower value",0.931
same,normalized growth,"locus YMR129W, stronger effect = lower value",0.984
same,normalized growth,"locus YMR205C, strain PFK2, stronger effect = lower value",0.986
same,normalized growth,"locus YMR223W, strain ubp8, stronger effect = lower value",1.02
same,normalized growth,"locus YMR231W, strain pep5, stronger effect = lower value",0.987
same,normalized growth,"locus YMR263W, strain SAP30, stronger effect = lower value",1.01
same,normalized growth,"locus YMR307W, strain GAS1, stronger effect = lower value",0.988
same,normalized growth,"locus YNL067W, strain RPL9B, stronger effect = lower value",1.01
same,normalized growth,"locus YNL071W, strain lat1, stronger effect = lower value",0.982
same,normalized growth,"locus YNL128W, strain TEP1, stronger effect = lower value",1.02
same,normalized growth,"locus YNL153C, strain GIM3, stronger effect = lower value",1.01
same,normalized growth,"locus YNL183C, strain NPR1, stronger effect = lower value",0.952
same,normalized growth,"locus YNL209W, strain ssb2, stronger effect = lower value",0.968
same,normalized growth,"locus YNL233W, strain BNI4, stronger effect = lower value",1
same,normalized growth,"locus YNL248C, strain rpa49, stronger effect = lower value",0.884 (active)
same,normalized growth,"locus YNL250W, strain rad50, stronger effect = lower value",1.04
same,normalized growth,"locus YNL271C, strain bni1, stronger effect = lower value",1.02
same,normalized growth,"locus YNL298W, strain CLA4, stronger effect = lower value",1.05
same,normalized growth,"locus YNL307C, strain MCK1, stronger effect = lower value",1.02
same,normalized growth,"locus YNL322C, strain KRE1 (second series), stronger effect = lower value",0.956
same,normalized growth,"locus YNL322C, strain KRE1, stronger effect = lower value",1
same,normalized growth,"locus YNR049C, strain mso1, stronger effect = lower value",0.966
same,normalized growth,"locus YNR052C, strain pop2, stronger effect = lower value",1.01
same,normalized growth,"locus YOL012C, strain htz1",0.878
same,normalized growth,"locus YOL147C, strain pex11, stronger effect = lower value",1.02
same,normalized growth,"locus YOR001W, strain rrp6, stronger effect = lower value",0.957
same,normalized growth,"locus YOR061W, strain CKA2, stronger effect = lower value",1.01
same,normalized growth,"locus YOR069W, strain VPS5, stronger effect = lower value",1.01
same,normalized growth,"locus YOR070C, strain gyp1, stronger effect = lower value",0.977
same,normalized growth,"locus YOR080W, strain dia2, stronger effect = lower value",0.98
same,normalized growth,"locus YOR083W, strain WHI5, stronger effect = lower value",0.952
same,normalized growth,"locus YOR106W, strain vam3, stronger effect = lower value",0.993
same,normalized growth,"locus YOR136W, strain idh2, stronger effect = lower value",1.02
same,normalized growth,"locus YOR144C, strain elg1, stronger effect = lower value",1.02
same,normalized growth,"locus YOR184W, strain ser1, stronger effect = lower value",1.02
same,normalized growth,"locus YOR231W, strain MKK1, stronger effect = lower value",0.987
same,normalized growth,"locus YOR265W, strain rbl2, stronger effect = lower value",0.985
same,normalized growth,"locus YOR270C, strain vph1, stronger effect = lower value",0.922
same,normalized growth,"locus YOR290C, strain snf2, stronger effect = lower value",0.918
same,normalized growth,"locus YOR316C, strain cot1, stronger effect = lower value",1.01
same,normalized growth,"locus YPL051W, strain arl3, stronger effect = lower value",0.981
same,normalized growth,"locus YPL078C, strain atp4, stronger effect = lower value",0.974
same,normalized growth,"locus YPL106C, strain sse1, stronger effect = lower value",0.921
same,normalized growth,"locus YPL240C, strain hsp82, stronger effect = lower value",0.977
same,normalized growth,"locus YPL241C, strain CIN2, stronger effect = lower value",1.02
same,normalized growth,"locus YPL256C, strain CLN2, stronger effect = lower value",0.987
same,normalized growth,"locus YPR119W, strain clb2, stronger effect = lower value",1.02
same,normalized growth,"locus YPR141C, strain kar3, stronger effect = lower value",1.02
same,normalized growth,"locus YPR163C, strain tif3, stronger effect = lower value",1.02
same,normalized growth,"locus YPR167C, strain met16, stronger effect = lower value",1.01
same,normalized growth,"strain wtn01, stronger effect = lower value",1.01
